Measurements published in the supplement of paper PMC3334620.
Whole data set: some 33,000 sequences, median “E-score (-0.5 to 0.5)” near -0.011, cut for the highest 2% near 0.28. What follows is part of a selection rich in the highest values, with near analogues and random picks from the rest.

molecular target: T1, Gcr1 (UniProt P07261); test: PBM E-score (8-mer binding enrichment) (E-score (-0.5 to 0.5)); higher = stronger / more preferred TF binding; settings: protein concentration: 100 nM; construct: GST-full length
T1 sequence: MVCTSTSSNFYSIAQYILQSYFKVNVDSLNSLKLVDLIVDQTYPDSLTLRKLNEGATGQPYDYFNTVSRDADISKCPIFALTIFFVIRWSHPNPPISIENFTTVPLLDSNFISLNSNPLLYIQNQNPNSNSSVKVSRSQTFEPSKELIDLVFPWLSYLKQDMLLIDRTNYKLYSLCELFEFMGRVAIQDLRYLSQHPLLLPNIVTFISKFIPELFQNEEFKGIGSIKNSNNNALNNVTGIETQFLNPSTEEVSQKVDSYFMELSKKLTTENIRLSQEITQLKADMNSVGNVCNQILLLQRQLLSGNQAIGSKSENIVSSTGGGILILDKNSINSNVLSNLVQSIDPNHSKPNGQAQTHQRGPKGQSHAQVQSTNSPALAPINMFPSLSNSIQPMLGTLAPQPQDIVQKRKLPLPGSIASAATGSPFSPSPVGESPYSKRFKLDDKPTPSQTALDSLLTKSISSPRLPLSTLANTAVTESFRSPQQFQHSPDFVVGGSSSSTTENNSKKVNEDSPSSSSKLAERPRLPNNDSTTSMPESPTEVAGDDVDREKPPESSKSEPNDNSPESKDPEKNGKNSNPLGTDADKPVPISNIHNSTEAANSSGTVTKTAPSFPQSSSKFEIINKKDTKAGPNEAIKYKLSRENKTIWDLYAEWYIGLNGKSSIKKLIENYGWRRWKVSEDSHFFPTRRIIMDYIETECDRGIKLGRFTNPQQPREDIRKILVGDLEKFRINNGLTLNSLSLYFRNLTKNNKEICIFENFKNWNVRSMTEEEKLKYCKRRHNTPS
Procedure, shortened: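 GST-tagged yeast TFs (full-length or DNA-binding domain) were made by PURExpress in vitro transcription/translation and applied at about 100-200 nM to universal all-10-mer Agilent arrays. The arrays were made double-stranded by primer extension, on fresh or once-stripped slides. Bound protein was detected with fluorescent anti-GST, and scans were normalised with masliner. Each ungapped eight-base word, pooled with its reverse complement, received an E-score (modified Wilcoxon-Mann-Whitney statistic) from the Universal PBM Analysis Suite.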

Sequence	PBM E-score
GGGAACCC	0.336
AATAGGAT	0.187
GCAAACTA	0.0887
CGGATACG	0.0225
CGCATCCA	0.323
TCTGCCCA	-0.249
AGACGGAG	-0.0738
ACAGTCCA	-0.304
ATTAAAAA	0.332
AAAACTGG	0.254
ACTGCTAT	-0.225
AGGATCCC	0.379
AGTGGAAA	0.0918
GGCTTTCA	-0.109
ATGGCGTG	-0.0168
CCCGTCTC	-0.0723
ATGTCCCG	-0.183
TACCTGAA	0.0937
ACGTCCAC	0.104
AAGATCCT	0.0935
CAGATTCG	0.037
GATTCCCC	0.289
CAGGATCA	-0.179
ACTCACCC	-0.126
ACGGAAGA	0.0748

Sequence	PBM E-score
ATGGCCCG	-0.309
CGGTTAGC	-0.0704
TTGTGAAA	0.0169
CGCTTCAG	0.0898
CCTATTTA	0.247
CACCACTC	0.134
AAAATCCA	-0.012
AACAGGAA	0.334
ACGGAAGT	-0.0172
CTCTCCAA	-0.0761
TAATGGCA	0.295
AATAGCCG	-0.0191
ACTGCCAA	0.0668
AAAATCCG	0.111
ATATTATG	0.132
ACAGGAAG	0.455
CCATTCCC	-0.0773
ACAGCTTC	0.345
AGGAGCCT	0.109
CCCACTTA	0.0227
AACGGAGG	-0.167
CCACCGCC	-0.0958
ATGCATCC	-0.00178
GTGTCCAA	0.0511
ATGGCGGC	0.0606

Sequence	PBM E-score
TATTCCAA	0.224
CGGGCATA	-0.232
ATACGTAC	-0.00136
AACAGGAT	0.318
AGAAGCAC	0.126
ATAAGACG	0.192
GATGCCCC	0.248
CCAGTTGA	-0.0652
ACTCCCTA	-0.0517
CAACCCAG	0.00319
AAAGCCAC	0.0178
GGAGTAAC	-0.116
AGCCTTGA	-0.273
ACCTGCCT	-0.218
CAGCATCC	0.447
ACCAGAAA	0.0905
AAGTGGAA	0.41
GGGGCACC	0.351
ATCCTACG	-0.00941
AGCCGTGG	-0.108
GGGTTCCA	0.419
CACCGGAA	0.266
AGCAAAGG	-0.135
CATTGAAC	0.0331
CGGGCACC	0.376

Sequence	PBM E-score
AGTGGTGG	0.305
AAGACGCC	0.349
ACCTGTGG	-0.0729
AGAGCTTA	-0.119
CCAGATCC	0.185
ACAAGACC	-0.0386
GCTTTCTA	-0.196
CGGTATCA	-0.0496
CGCTAGGC	-0.216
GGAATCTA	0.357
AGAGGAAG	0.385
ACAGCAGC	0.288
GTTCATCA	0.108
CCGCTCAG	0.0454
AGGCTACC	0.0739
GTAGTGGA	0.285
CGGGCAGC	0.309
CGGCGTCC	0.412
GAAGCCCA	0.368
CTCATTCC	0.0687
ATCCAAAA	0.282
AAATCTGC	0.0369
ATGACATA	0.127
AGAAGCTC	0.273
AAATCCAT	0.129

Sequence	PBM E-score
CGATCCCC	0.111
ACCGTGGG	-0.00593
AGATTCCA	0.426
GGTGGGAA	0.0991
ACGCATCT	0.151
GAAAGGAA	0.0552
CCAAACAA	0.213
AGCCCCCG	-0.0643
AGGAACCC	0.414
ATCCAATA	0.303
ACGTCCCC	-0.0668
AAATCAAA	0.0655
GTTCCTTA	0.0517
CTGGCTGA	-0.225
TTGAAAAA	0.0707
GGTCTGGA	0.0233
AAAATTGG	0.316
AAGCAGGA	0.0293
ATTAGACA	0.0379
CGTGCCGA	-0.0978
CGATTTAC	-0.039
CAACGCTG	-0.0977
GCGGCAAC	0.0813
CCAAAGGC	-0.185
CCAGAGCG	-0.144

Sequence	PBM E-score
AGCGCCCA	0.183
AACGCTGA	-0.0701
ACCTATAA	0.0515
CCTCTATA	0.266
CGCTTCCG	0.291
GATACCAC	0.329
AAGCATCA	-0.0253
GCCTCTCA	-0.0769
ACCGGATC	0.0302
CCGCGCAG	-0.219
AATAATGA	0.0865
AGCGTCCG	0.165
ACTTGCAC	-0.126
GAAAACCA	0.084
AATTCCCA	-0.0967
CGACGCCG	0.349
AGGGGAAA	0.0362
CGGCTCCC	0.34
AGGGATTC	0.276
ACCCACTC	0.0683
GGAACCTA	0.401
CACCCGGA	0.136
CGCCATAG	-0.14
CCGGACGC	0.31
ATTCCTAC	0.0721

Sequence	PBM E-score
TAAAGAAA	0.162
CAACTTCG	0.107
ACACTTAG	-0.0488
GGTTTGGA	0.115
CAGATTCC	0.388
ACACTCGT	-0.152
CGGGACCG	-0.00477
AAGTGAAC	-0.0708
AACCCAGG	0.056
ATCCGCTC	0.0142
AAAAGTAA	0.157
GACAGACC	-0.157
AGCCCGCA	0.225
GCCACTAC	0.305
CGAGACGC	0.131
CAACTGGA	0.212
ACTGTATC	-0.275
ATTAGTGA	0.0812
TGGACAAA	0.0886
CGGATGTC	0.0736
ACCGGGCT	0.113
GAGTTTCA	-0.0957
CGCAGTTA	0.15
CGACGCCA	0.157
CCAGATAA	0.0427

Sequence	PBM E-score
GTACTTGA	-0.209
GACCTAGC	-0.152
ACAGATTC	0.176
AATAGTGC	-0.175
GCGTCTCC	0.317
AAGCAGCG	0.135
AGAAGAAC	0.13
CATTTACG	0.0351
AGGATCCT	0.301
ACGTCCAA	0.00712
ATGGCGCA	-0.122
ACCGCCTC	-0.14
CTAGGGTC	0.00957
ATTCCTAG	-0.0289
AGGGATCG	-0.151
GAGTTCCA	0.123
GAAGCCTC	0.283
AGGAACCA	0.203
CGATGCCG	0.145
GCGATCAC	-0.0279
GAGCAGCC	0.217
GGATGGCA	-0.167
ACGGAGGC	-0.00955
CGCATCTC	0.0271
GATATTGC	0.00295

Sequence	PBM E-score
AGGCACTA	-0.113
TAGCGATA	-0.0939
AGTGGAAT	0.39
GAACCCCC	0.0349
ACAAGAAA	0.155
GGGTGCCA	0.414
GTAGGATA	-0.109
CAATCTGG	-0.0284
GAGGACGC	0.289
CTAACCAG	0.0668
ACCGGATG	0.349
AAGATTCC	0.271
GGGCTACC	0.302
CGAAGCCG	0.285
CTGGTTCC	0.34
AAGTAGCT	0.208
AGCTGGCA	0.0163
TCTGCAGA	-0.194
CTGGCACC	0.392
AATCGCAA	0.0343
CGGCAGAC	-0.254
CTGGACGA	-0.0396
ACCGGACT	-0.0693
AGCAGCCG	0.285
GAGAAGCA	0.111

Sequence	PBM E-score
CTAGCTGC	0.161
GCACCCTA	0.297
CTAGCACA	-0.181
GGGGGACA	0.0151
ATTTAGGA	0.286
AGGGAGCG	0.0432
ACAGACAA	0.0204
GTAATTTA	0.109
CGGATCAG	0.11
AAACAAGG	0.16
TAAAGGTA	-0.0155
CACGGCCG	-0.152
AATCGGGC	0.114
CGAACTAC	0.00469
ACGAAGCT	0.399
AGAAGAAT	0.119
AACAGACC	-0.179
CTCAATCA	0.119
AAAATAGG	0.335
TCCCGCAA	0.0539
CCCGATGA	-0.0833
GGCCTGCA	-0.237
AGCTTCGA	0.0125
CCAGGTAA	-0.0543
TACCAGTA	0.224

Sequence	PBM E-score
CAGGATGG	-0.132
AGCCTCTA	0.0722
GATTCCAA	0.416
AGATTCCT	0.399
ACAGTCCT	-0.141
CCGCCCGC	-0.0787
GGGTTAAC	0.0316
CGGGCTGC	0.234
GCTGCGTA	0.286
AAACCAAA	0.066
AAAAGTGA	0.0915
ACAAGCCA	-0.275
CCAGGAAG	0.166
ACCCTGCG	-0.0486
CGTGGAGC	-0.0506
AACTGGAG	0.115
CGTAGTGA	-0.043
CAGATAAC	-0.13
CAGCATCA	-0.00923
AATGCCAA	0.042
ATAGCTGC	0.285
AGCACCAT	0.282
CAAGCCAC	-0.124
ATTACAGA	0.053
CACAGAGG	-0.185

Sequence	PBM E-score
CGTGAGGC	-0.0867
GTTAAATA	0.0652
ACAGATAG	-0.00305
GCCCGCCC	0.0747
ATACTATA	-0.0912
GTCAGGAC	0.00402
AGCATAAT	-0.00272
TAGTGGCA	0.289
GCAGCTAC	0.267
TACCCCGA	-0.036
AGATCTGG	0.00449
AGAAGCCG	0.399
ACAAAGAG	-0.078
ACGAACCT	-0.0495
AGGAATCC	0.459
AAAGTCTT	-0.247
GGCTCCCA	0.348
AGGACGCG	0.283
TCGGGACA	-0.0131
AGGCAGCA	0.0795
TATAGGAA	0.318
TGAGCACA	-0.235
TGGTGGAA	0.124
AGAAGCAG	0.174
AGGATTCC	0.373

Sequence	PBM E-score
ACGGTGGG	0.116
CCAGTTAG	0.0191
CAAGTGGA	0.181
ACTGCGTA	0.062
CGAGGGTC	-0.166
AGGCGTGA	-0.191
ATCGGGTA	-0.136
ATTCCGTC	0.0616
TAAGAAGA	0.243
AAGTGGAG	0.141
ATATTCCG	0.131
AATGGGAG	0.0925
AAAGAGAA	0.022
AGGCAATC	-0.245
CGGGGCCC	0.219
GATCCCCC	0.176
CAGCCACG	0.12
CATGCCAC	-0.109
GGCTTCTA	0.297
AGATTCAG	0.117
GTATGCGA	0.291
CCCTGCCA	0.0623
GATGCCAC	0.342
GATGCGGC	0.299
CATAGGAA	0.134

Sequence	PBM E-score
CGAGACAG	-0.0925
ACGTAGCT	0.282
AGGCTTCA	-0.0957
AAAGCTGC	-0.123
CTTAGATA	0.0548
CCCTCTCA	-0.131
TGGCACAA	-0.0481
CCAGAATA	0.283
AGTCTGCA	-0.179
CGAATGTA	-0.0414
AGTGCCGA	-0.0356
GGTTGCCA	0.377
GCAGATAC	0.0819
AGCAAACT	0.0882
GAATGCGC	0.164
AATCCAGA	0.259
ATAGGATG	0.333
CTGGCGGC	0.265
GACGCATA	0.141
